Screening data: PubChem, several laboratories
A selection: hits, their analogues and other compounds. The true share with any hit is near 1.1%.
Y pestis TopoI: Y. pestis Topo-I inhibition via cleavage products | Y. pestis Topo-I cleavage product accumulation, plate reader | activity, % at 10 µM | 360,000 compounds, 0.064% hits; in the data active = activity above about 50%, passing the limit was not always enough
BH1578 lux ind: inducers of Vibrio cholerae quorum light production without autoinducers; V. cholerae BH1578 lux reporter, luminescence, 6 h; activation, % at 18.7 µM; 350,000 compounds, 0.16% hits; in the data active = activation mostly above about 9.7%, no sharp cut-off
PrPC TRFRET: inhibitors of human cell surface prion protein PrPC. P04156. TR-FRET read-out. inhibition, % at 13.8 µM. 370,000 compounds, 0.43% hits. AID 720596; in the data active = inhibition above about 24%
CCHF vOTU inh: blocks the CCHF virus ovarian tumor domain protease. CCHFV vOTU protease, Pep-AMC fluorescence. inhibition, % at 11.5 µM. 370,000 compounds, 0.55% hits; in the data active = inhibition above about 30%
PrPC TRFRET cf: cell surface PrPC inhibition, TR-FRET confirmation; shares compounds with PrPC TRFRET; cell surface PrPC level; inhibition, % at 13.8 µM; 1,500 compounds, 65% hits; AID 743200; in the data active = inhibition above about 25%
LD9 tox: kills or reduces viability of LD9 cells in PrPc counter-screen; shares compounds with PrPC TRFRET; LD9 cells cytotoxicity, luminescence viability; inhibition, % at 13.8 µM; 1,500 compounds, 29% hits; AID 743201; in the data active = inhibition above about 9.5%
Of the large screens only hits and unclear results are named; the others gave an inactive call (follow-up assays come after a bar, where shown).

Cc1ccc(C)c(NS(=O)(=O)c2cc(C(=O)NCc3ccccn3)ccc2Cl)c1	none
Cc1ccc(NS(=O)(=O)c2cc(C(=O)NCc3ccccn3)ccc2Cl)cc1C	PrPC TRFRET 47 | PrPC TRFRET cf 60 | LD9 tox inactive
CCCS(=O)(=O)N1CCC(Cc2ccc(OC)cc2)(C(=O)OCC)CC1	none
CCC(Sc1ccc2nnc(-c3ccc(F)cc3)n2n1)C(=O)O (stereo not drawn)	PrPC TRFRET 38 | PrPC TRFRET cf 58 | LD9 tox inactive
Cc1cc(/C=N/NC(N)=S)c(C)n1-c1ccc(Br)cc1	none
CC(=O)Nc1sc2c(c1-c1nc3ccccc3s1)CCN(C)C2	none (no result: Y pestis TopoI, BH1578 lux ind, CCHF vOTU inh)
Cc1cnc(SCc2cnc(C)nc2N)nc1	none
CCOc1ccccc1-c1n[nH]c(=S)o1	PrPC TRFRET 27 | PrPC TRFRET cf 25 | LD9 tox inactive
O=C(NCC1CCCO1)c1sc2cc(Cl)ccc2c1Cl (stereo not drawn)	none
Cc1cnc2cc(Cl)ccc2c1SCC(=O)O	none
C=CCNC(=O)c1ccc(Cn2c(=S)[nH]c3cc4c(cc3c2=O)OCO4)cc1	PrPC TRFRET 54.4 | PrPC TRFRET cf 35.3 | LD9 tox inactive
CCSc1ncnc2sc3c(c12)CCC3	none
CCOc1ccc(-n2nc3c(=S)[nH]nc(C)c3c2C)cc1	PrPC TRFRET 92 | PrPC TRFRET cf 125 | LD9 tox inactive
O=c1oc2ccccc2c2c1C(O)CO2 (stereo not drawn)	none
Clc1cccc(Cl)c1/C=N\Nc1nccs1	none
CN1C(=O)C(C)(C)c2cc(S(=O)(=O)N3CCC(C(=O)Nc4ccc(Cl)cc4)CC3)ccc21	none (no result: BH1578 lux ind)
Cc1cc2cc(CNC(=S)Nc3ccc(OC(F)(F)F)cc3)ccc2n1C	PrPC TRFRET 27.1 | PrPC TRFRET cf 33.8 | LD9 tox inactive
O=C1NC2C(O)C(O)C(O)C(O)C2c2cc3c(c(O)c21)OCO3 (stereo not drawn)	PrPC TRFRET 90 | PrPC TRFRET cf 100 | LD9 tox 32
CCC1CCCCN1S(=O)(=O)c1ccc(NC(=O)c2nc(S(C)(=O)=O)ncc2Cl)cc1 (stereo not drawn)	PrPC TRFRET 79 | PrPC TRFRET cf 83 | LD9 tox 97
CCCCn1c(SCC(=O)NC2CCCC2)nc2ccccc2c1=O	none
CC(=O)Nc1ccc(NC(=O)c2nc(S(=O)(=O)Cc3ccccc3)ncc2Cl)cc1	PrPC TRFRET 65 | PrPC TRFRET cf inactive | LD9 tox 78
CS(=O)(=O)c1ncc(Cl)c(C(=O)Nc2ccc3ccccc3c2)n1	PrPC TRFRET 84 | PrPC TRFRET cf 77 | LD9 tox 87
COC(=O)c1sc(NC(=O)COc2ccc(C)cc2)nc1C	none
Cc1ccc(C)c(NC(=O)CNC(=O)N2CC(=O)Nc3ccccc32)c1	none
CCOc1ccc(NC(=O)CCSc2ccc3ccccc3n2)cc1	PrPC TRFRET 62 | PrPC TRFRET cf 60 | LD9 tox inactive
CC(C)(C)c1ccc(S(=O)(=O)Nc2ccc(Cc3ccncc3)cc2)cc1	PrPC TRFRET 28 | PrPC TRFRET cf 44 | LD9 tox inactive
C/C(=N\NC(=O)c1cc(-c2ccncc2)nc2ccccc12)c1ccc(OC(F)F)cc1	none
O=C1NC2C(=CC(O)C(O)C2O)c2cc3c(c(O)c21)OCO3 (stereo not drawn)	PrPC TRFRET 89 | PrPC TRFRET cf 97 | LD9 tox 55
Cc1cc2ccccc2n1CCNC(=O)C(C)C	none
Cc1cc2ccccc2n1CCNC(=O)Cc1ccccc1	PrPC TRFRET 27 | PrPC TRFRET cf inactive | LD9 tox inactive
COc1ccc(-n2c(SCC#N)nc3ccccc3c2=O)cc1	none
Cc1cccc(CC(=O)NCCn2c(C)cc3ccccc32)c1	PrPC TRFRET 27 | PrPC TRFRET cf inactive | LD9 tox inactive
CCOc1cccc(CNCCO)c1OCc1ccc(Cl)cc1Cl	none
C[C@H]1CN([C@@H](C)CO)C(=O)CCCn2nncc2CO[C@H]1CN(C)S(=O)(=O)c1ccccc1F	none
OC[C@@H]1CN(Cc2ccc(Cl)cc2)C[C@H](n2cnc3c(NC4CCCC4)ncnc32)O1	PrPC TRFRET 28 | PrPC TRFRET cf 35 | LD9 tox inactive
C=CCNC(=O)C(=O)NCC1CCCN1CC (stereo not drawn)	none
Cc1c(C(=O)O)oc2c3c(ccc12)OCCO3	PrPC TRFRET 26 | PrPC TRFRET cf 31 | LD9 tox inactive
